For nine molecules, composite z-score results are on record in PubChem BioAssay.

In this assay the target is Torsin-1A-interacting protein 1 (Homo sapiens) (UniProt Q5JTV8). Kind of assay: compound microarray binding of lysate hLAP1 – cell lysate, small-molecule microarray, COS7 lysate, 635/667 nm fluorescence, primary screen (AID 1116). Particulars: 635 nm fluorescence, higher = more signal.
Sequence of Torsin-1A-interacting protein 1 (Homo sapiens) (Q5JTV8 whole entry, looked up): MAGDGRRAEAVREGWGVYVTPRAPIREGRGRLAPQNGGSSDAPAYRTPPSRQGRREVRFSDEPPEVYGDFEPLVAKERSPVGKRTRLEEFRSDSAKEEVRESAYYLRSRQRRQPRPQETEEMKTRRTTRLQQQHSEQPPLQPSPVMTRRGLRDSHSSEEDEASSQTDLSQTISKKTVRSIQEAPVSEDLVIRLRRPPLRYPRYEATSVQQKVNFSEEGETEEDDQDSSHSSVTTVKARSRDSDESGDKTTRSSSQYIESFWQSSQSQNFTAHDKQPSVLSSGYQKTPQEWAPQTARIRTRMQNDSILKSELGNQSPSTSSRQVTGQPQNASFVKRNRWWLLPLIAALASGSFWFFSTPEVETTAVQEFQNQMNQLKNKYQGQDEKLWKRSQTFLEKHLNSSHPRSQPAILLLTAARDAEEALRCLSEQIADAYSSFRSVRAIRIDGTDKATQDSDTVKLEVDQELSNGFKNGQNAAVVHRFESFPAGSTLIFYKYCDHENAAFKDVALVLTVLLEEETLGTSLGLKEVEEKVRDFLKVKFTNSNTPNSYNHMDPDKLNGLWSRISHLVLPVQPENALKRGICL
`CCOC(=O)C1=CCC(c2ccco2)N(S(=O)(=O)c2ccc(C)cc2)C1` (centres undefined) registered a composite z-score of 0.761. `COCCOC(=O)N1C(=O)[C@@]2(c3cc(C#CCC(C(=O)OC)C(=O)OC)ccc31)[C@H](C(=O)NC[C@H](O)c1ccccc1)[C@H]1C(=O)O[C@H](c3ccccc3)[C@H](c3ccccc3)N1[C@@H]2c1ccc(OCCO)cc1` gave a composite z-score of 0.314. To `CCCNC(=O)[C@@]1(Sc2ccc(C)cc2)CC(=O)N(C(C)C)[C@@H]1c1ccc(CO)cc1I` belongs 0.669; to `COC(=O)[C@@]1(Cc2ccc(F)cc2)[C@H]2c3cc(C(=O)N4CCCC4)n(C)c3C[C@H]2CN1C(=O)c1ccccc1`, 2.84; to `O=C1O[C@H](c2ccccc2)[C@H](c2ccccc2)N2[C@H]1[C@@H](C(=O)N1CCCCCCC1)[C@]1(C(=O)Nc3ccc(C#CC4(O)CCCCCC4)cc31)[C@H]2c1ccc(O)cc1`, 4.57. To `O=C1O[C@H](c2ccccc2)[C@H](c2ccccc2)N2[C@H]1[C@@H](C(=O)O)[C@]1(C(=O)Nc3ccc(C#CC4(O)CCCCCC4)cc31)[C@H]2c1ccc(O)cc1` belongs -0.0781.

`COCCOC(=O)N1C(=O)[C@@]2(c3ccccc31)[C@H](c1ccccc1OCCO)N1[C@H](c3ccccc3)[C@H](c3ccccc3)OC(=O)[C@H]1[C@@H]2C(N)=O` gave a composite z-score of 1.29.

Take `NC(=O)[C@@H]1[C@H]2C(=O)O[C@H](c3ccccc3)[C@H](c3ccccc3)N2[C@H](c2ccc(OCCO)cc2)[C@@]12C(=O)Nc1ccc(C#CCCO)cc12`: the composite z-score was 0.628. As to `Cc1cccc([C@H]2C[C@H]3C(Br)=C[C@@H]2C(=O)[C@]32CO2)c1`, the composite z-score is -0.188.
